Shown are actives, neighbours in structure and some others; about 2.9% of the full set was active somewhere.
D3 ag = qHTS of D3 Dopamine Receptor Agonist: qHTS. D(3) dopamine receptor (Homo sapiens), P35462. 0.58% of 410,000 active. max activation, %. D3R DiscoveRx beta-arrestin cells, luminescence, 90 min. AID 652048, 2013; in the data active means max activation above about 30%; further: 0% is about no effect
Target sequence (P35462 whole entry, looked up): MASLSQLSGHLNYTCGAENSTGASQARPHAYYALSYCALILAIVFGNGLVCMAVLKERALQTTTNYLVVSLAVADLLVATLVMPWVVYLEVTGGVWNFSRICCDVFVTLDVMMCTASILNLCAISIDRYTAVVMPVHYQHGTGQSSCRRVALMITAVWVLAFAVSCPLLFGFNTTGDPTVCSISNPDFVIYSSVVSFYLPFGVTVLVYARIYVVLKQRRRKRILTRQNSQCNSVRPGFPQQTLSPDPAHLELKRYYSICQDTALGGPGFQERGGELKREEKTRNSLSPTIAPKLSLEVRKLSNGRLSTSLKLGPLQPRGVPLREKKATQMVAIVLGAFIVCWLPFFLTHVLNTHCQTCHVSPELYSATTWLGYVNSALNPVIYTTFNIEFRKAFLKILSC
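Agonist mode: compounds and dopamine controls were applied to plated cells for 90 min at 37 degrees C after an overnight attachment at 1500 cells/well. Luminescent read-out followed 30 - 60 minutes at room temperature with DiscoveRx detection reagent.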
DRD3 antagonist = qHTS of D3 Dopamine Receptor Antagonist: qHTS; max response, negative = inhibition, %; AID 652054, 2013; 2.5% of 360,000 active; D3R cells, DiscoveRx beta-arrestin luminescence, antagonist mode; active compounds read low; in the data active means max response below about -50%; inconclusive means no clear call, values can overlap the other calls; further: on the % scale 0 is the no-effect control and ±100 the full control effect
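Cells plated overnight at 1500 cells/well, then exposed to library compounds with dopamine controls for 90 minutes at 37 degrees C. DiscoveRx reagent added for 30–60 minutes at room temperature; luminescence read, quantitative HTS format.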
TRPML1 inh = qHTS for Inhibitors of the Human Mucolipin Transient Receptor Potential 1 (TRPML1) | TRPML1-inducible cells, Ca2+ dye fluorescence, FDSS; active compounds read low; inhibition of EC80 agonist-evoked calcium signal | activity change, negative = inhibition, % (test concentration not listed) | 0.02% of 390,000 active | AID 624415, 2012; in the data active means activity change below about -50%; inconclusive means between about -30% and that limit;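 further: stimulus is agonist 54-4 at its EC80 concentration; on the % scale 0 is the no-effect control and ±100 the full control effect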
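Calcium fluorescence in TRPML1-DL cells induced overnight with Tet: a 110 s read after compound pin addition, then a 110 s antagonist read after challenge with 54-4 at 4 uM final (EC80).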
TRPML1 agonist = qHTS for Agonists of the Human Mucolipin Transient Receptor Potential 1 (TRPML1); 0.12% of 410,000 active; TRPML1-expressing cells, Ca2+ dye fluorescence, FDSS; Mucolipin-1 (Homo sapiens), Q9GZU1; activation, % (no concentration beside the values); in the data active means activation above about 50%; inconclusive means mostly about 30% to 49%; further: 0% is about no effect
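Calcium fluorescence on an FDSS kinetic reader gave the read-out. Tet-induced TRPML1-DL cells were plated overnight, dye-loaded (Ca8 with quencher, 45-90 min, room temperature, dark), then read 110 s after compound addition, and again 110 s after 4uM final 54-4 (EC80).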
* = called active by the depositor; ? = inconclusive; . = no result given; ! = not active in a repeat.

SMILES | D3 ag | DRD3 antagonist | TRPML1 inh | TRPML1 agonist
O=C(/C=C\c1ccccc1)Oc1cccc2cccnc12 | -6 | -59* | 76 | 0
O=C(Nc1ccc2nc(SCC(=O)N3CCOCC3)sc2c1)c1ccccc1Cl | 0 | . | -22 | 2
CCC(C)c1ccc(O)c(NC(=S)NC(=O)c2cccnc2)c1 (configuration not stated) | -41 | -63* | 1 | 1
c1ccc(OCCCCN2CCCCC2)cc1 | -7 | ? | -2 | 1
CC1CCN(Cc2c(C(=O)N3CCc4ccccc4C3)nc3ccc(Cl)cn23)CC1 | -19 | -89* | 24 | 1
O=c1[nH]c2cc3ccccc3cc2nc1-c1nnnn1C1CCCC1 | -15 | -68* | . | 4
Cc1ccc(NS(=O)(=O)c2cnc(N)nc2)c(C)c1 | -2 | . | -8 | 0
CCn1c(C(=O)Nc2ccccc2C(=O)OC)cc2sc(Cl)cc21 | 3 | . | -5 | -1
CCN1C(=O)/C(=C/C=C2/SCCN2C)SC1=S | -10 | -17 | 14 | 16
O=[N+]([O-])c1cc(Cl)cc(/C=N/NC(=S)Nc2ccc(S(=O)(=O)N3CCOCC3)cc2)c1O | -19 | -54* | . | .
COc1cccc(/C=N/n2c(COc3ccccc3)n[nH]c2=S)c1OC | 0 | -6 | -4 | 1
Cc1ccc(Cl)cc1N1CCN(CCCNc2ncnc3onc(-c4ccc(F)cc4)c23)CC1 | -24 | . | 8 | 2
O=C1c2ccccc2C(=O)c2c(O)c(O)cc(O)c21 | -92 | -67* | 5 | 0
COc1ccccc1CCc1nnc(CCC(=O)NCC[C@@H]2C[C@@H]3C=C[C@H]2C3)o1 | 3 | -62* | -1 | 0
C/C=C/c1ccc(OCCCCN(C)Cc2ccccc2)c(OC)c1 | -19 | -12 | . | .
COc1ccc(OCC(=O)Nc2cc(OC)ccc2N2CCCCC2)cc1 | 36* | 25 | 22 | 1
COc1ccc2sc(N(Cc3cccnc3)C(=O)C3COc4ccccc4O3)nc2c1 (configuration not stated) | 1 | . | -17 | 4
O=C(Oc1c(CN2CCOCC2)cc(Cl)c2cccnc12)c1ccccc1Cl | -18 | -65* | 15 | 0
Cc1ccc(-c2[nH]c3cc(C(=O)NCCCn4ccnc4)ccc3c(=O)c2O)cc1 | 7 | -64* | -6 | 0
CC(O)CNCCOc1ccccc1OCc1ccccc1 (configuration not stated) | -15 | -80* | 3 | -1
O=C(NCCCNCc1ccccc1)c1ccccn1 | -15 | -66*! | -17 | 0
CCCCCCCCN(CCCCCCCC)c1ccc(/C=C/c2ccnc3ccccc23)cc1 | . | . | . | 0
COc1ccc(NC(=O)Cc2ccc(Cl)c(Cl)c2)cn1 | 0 | -5 | -7 | 1
COC(=O)c1ccccc1NC(=O)NC1CCN(Cc2ccccc2)CC1 | -33 | -93* | -6 | 1
COc1cc2c(NC3CCN(C)CC3)nc(N3CCN(C)CC3)nc2cc1OCCCN(C)C | . | . | . | -1
SMILES | D3 ag | DRD3 antagonist | TRPML1 inh | TRPML1 agonist
CC1(C)OC(=O)C2(Cc3ccccc3N3CCCC32)C(=O)O1 (configuration not stated) | . | . | 39 | 0
Cc1ccc(S(=O)(=O)NCCC(=O)NCc2ccccn2)cc1 | -7 | -8 | -5 | 1
CCc1ccccc1NC(=O)N1CC(CC)Oc2ccc(Cl)cc21 (configuration not stated) | 8 | . | 7 | 2
COc1ccccc1[C@H]1C(c2ccc(F)cc2)=NN(c2ccccc2)[C@@H]1CO | 11 | 28 | 24 | -1
Cc1cccc(-c2nnc(C3CCN(S(=O)(=O)c4cccc(Cl)c4)CC3)o2)c1 | -6 | . | 35 | 3
COc1ccccc1OCCCCNCCO | -7 | -13 | 3 | 0
CCC(CC)C(=O)N(C)c1c(C)nc2c(OCCC3CCCCC3)cccn12 | -15 | -50* | 17 | 0
Cc1c2cnn(-c3ccccc3)c(=O)c2c(C)n1CC(=O)NCc1ccccc1Br | 5 | . | -9 | 0
Cc1ccc(C(=O)Oc2ccc(Cl)c3cccnc23)cc1[N+](=O)[O-] | -29 | -126* | -6 | 0
COc1ccc(-c2cc(C(=O)Nc3ccc(OC)c(OC)c3)[nH]n2)c(C)c1 | -15 | -60* | . | -1
Cc1cc(N/N=C/c2ccc(F)cc2)nc(-n2nc(C)cc2C)n1 | -12 | -8 | 20 | 1
Cc1ccc(CNC(=O)CN2C(=O)CCn3nc(-c4ccccc4)cc32)cc1 | -12 | . | 8 | 0
Cc1ccc(NS(=O)(=O)c2ccc(C(=O)NC3CCN(Cc4ccccc4)CC3)cc2)cc1 | -4 | -68* | 7 | 3
c1coc(-c2nc(-c3ccco3)c(-c3ccco3)nc2-c2ccco2)c1 | -10 | -27 | -2 | 0
Cc1ccc(CNCc2cn[nH]c2-c2ccc(C)cc2)cc1 | . | . | . | 0
Cc1cccc(-c2nnc(-c3cccc(NC(=O)Cc4cccs4)c3)o2)c1 | 31* | 34 | -8 | 3
CCOC(=O)C1CCN(Cc2cn[nH]c2-c2ccccc2)CC1 | -8 | -66* | -1 | -1
Cc1cc(Br)ccc1OCCN1CCCC1 | -3 | -69* | 26 | 0
Cc1cccc(NC(=O)c2cnn(-c3ccccc3)c2-n2cccc2)c1C | 3 | . | 47 | 0
CCC(=NCc1ccco1)c1c(C(F)(F)F)[nH]n(-c2nc3ccccc3s2)c1=O | -6 | -12 | 4 | 0
CC1=C(C(=O)NCc2cccc(Cl)c2)C2(CCCCCC2)OC1=O | -16 | . | 10 | 1
O=C(C1CCCN(Cc2ccncc2)C1)N1CCc2ccccc2C1 (configuration not stated) | -7 | -72* | 4 | 0
Clc1ccc(-c2noc3ncnc(NCCc4ccccc4)c23)cc1 | 2 | . | -16 | 2
CCN1CCN(Cc2ccc(NC(=O)c3cc(NC(=O)c4cc(C)on4)cc(OC)c3)cc2C(F)(F)F)CC1 | -2 | ? | -3 | 1
Cc1ccc(C)c(N2CCN(C(c3ccccc3)c3nnnn3C(C)(C)C)CC2)c1 (configuration not stated) | -6 | -23 | . | 86*
COc1cc(NC(=O)C2C3C=CC(C3)C2C(=O)O)c(OC)cc1Cl (configuration not stated) | 4 | -86* | -4 | 0
CCn1c(CNc2ccccc2Cl)nnc1SCCN1CCCCC1 | -7 | -60* | 3 | 0
